# Results taken from PubChem BioAssay (Tox21).
# Several values for one entry are separate records, joined by “and”; a condition that tells them apart may be missing. Identical values can stand only once. Results filed as inconclusive are left out. Where a call stands in place of a potency, no number is given. More than one record can exist for a structure, and the calls need not agree. Activity calls are given as the source filed them. The call rests on the fitted dose curve; in most records, active means well fitted curve in the direction sought with a large enough effect in the repeat runs; inconclusive means weak or mixed curves; inactive means no such curve, though single readings can be large; an effect the other way counts as inactive or inconclusive.
# What was measured:
# [1] = A CellTox Green Cytotoxicity Assay to monitor cytotoxicity in HEK293 cells - 24 hour (AID 1224875); further: series mostly up to about 77 µM; nearly all actives have a fitted effect of over 45% in size
# Method in brief: (§1)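 Fluorescence intensity, read at 0, 8, 16, 24, 32 and 40 h of compound treatment, reflected dye binding to DNA of dead HEK293 cells; compounds (23 nL, DMSO) were added 5 h after plating cells with reagent.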
# [2] = A CellTox Green Cytotoxicity Assay to monitor cytotoxicity in HepG2 cells - 16 hour (AID 1224876); further: nearly all actives have a fitted effect of over 45% in size; further: potency means the concentration at half of the fitted maximal effect
# Method in brief: (§2)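 Using 1536-well format, dye-containing HepG2 suspension was seeded, allowed 5 h at 37 C/5% CO2, dosed by pintool with compounds, positive and negative controls, and imaged for fluorescence across 40 h.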
# [3] = A CellTox Green Cytotoxicity Assay to monitor cytotoxicity in HepG2 cells - 24 hour (AID 1224878); further: nearly all actives have a fitted effect of over 45% in size; further: potency means the concentration at half of the fitted maximal effect
# Method in brief: as §2
# [4] = A CellTox Green Cytotoxicity Assay to monitor cytotoxicity in HepG2 cells - 40 hour (AID 1224879); further: nearly all actives have a fitted effect of over 40% in size; further: potency means the concentration at half of the fitted maximal effect
# Method in brief: as §2
# [5] = qHTS RealTime-Glo MT Cell Viability Assay in HEK293 cells - 0 hour (AID 1224880); further: top concentration of the series differs between compounds; nearly all actives have a fitted effect of over 45% in size
# Method in brief: (§3)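 Viable HEK293 cells reduce a cell-permeant prosubstrate; the product diffuses out and is consumed by NanoLuc in the medium to give light. Compounds went in after a 5 h incubation and plates were read over the treatment course.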
# [6] = A CellTox Green Cytotoxicity Assay to monitor cytotoxicity in HEK293 cells - 32 hour (AID 1224881); further: nearly all actives have a fitted effect of over 40% in size; further: potency means the concentration at half of the fitted maximal effect
# Method in brief: as §1
# [7] = A CellTox Green Cytotoxicity Assay to monitor cytotoxicity in HepG2 cells - 0 hour (AID 1224882); further: nearly all actives have a fitted effect of over 35% in size; further: potency means the concentration at half of the fitted maximal effect
# Method in brief: as §2
# [8] = A CellTox Green Cytotoxicity Assay to monitor cytotoxicity in HepG2 cells - 32 hour (AID 1224883); further: nearly all actives have a fitted effect of over 50% in size; further: potency means the concentration at half of the fitted maximal effect
# Method in brief: as §2
# [9] = A CellTox Green Cytotoxicity Assay to monitor cytotoxicity in HEK293 cells - 8 hour (AID 1224884); further: nearly all actives have a fitted effect of over 35% in size; further: potency means the concentration at half of the fitted maximal effect
# Method in brief: as §1
# [10] = qHTS RealTime-Glo MT Cell Viability Assay in HepG2 cells - 16 hour (AID 1224885); further: nearly all actives have a fitted effect of over 50% in size
# Method in brief: (§4)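 HepG2 cells (600/well) were dispensed with RealTime-Glo reagents, incubated 5 h at 37 °C, then treated with compounds in DMSO for up to 40 h. Nonlytic NanoLuc luminescence reflecting viable cells was read at each stated time point.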
# [11] = qHTS RealTime-Glo MT Cell Viability Assay in HEK293 cells - 24 hour (AID 1224886); further: nearly all actives have a fitted effect of over 50% in size; further: potency means the concentration at half of the fitted maximal effect
# Method in brief: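 HEK293 cells seeded with NanoLuc/prosubstrate reagent, rested 5 h at 37 C, then dosed and kept at 37 C up to 40 h. Nonlytic real-time luminescence from viable cells read at 0, 8, 16, 24, 32 and 40 h.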
# [12] = A CellTox Green Cytotoxicity Assay to monitor cytotoxicity in HEK293 cells - 16 hour (AID 1224888); further: nearly all actives have a fitted effect of over 35% in size
# Method in brief: as §1
# [13] = qHTS RealTime-Glo MT Cell Viability Assay in HepG2 cells - 0 hour (AID 1224889); further: nearly all actives have a fitted effect of over 50% in size
# Method in brief: as §4
# [14] = A CellTox Green Cytotoxicity Assay to monitor cytotoxicity in HepG2 cells - 8 hour (AID 1224890); further: nearly all actives have a fitted effect of over 45% in size; further: potency means the concentration at half of the fitted maximal effect
# Method in brief: as §2
# [15] = qHTS assay to identify small molecule antagonists of the estrogen receptor alpha (ER-alpha) signaling pathway using the BG1 cell line in the presence of 0.1 nM 17-beta-estradiol - cell viability counter screen (AID 1259241); further: nearly all actives have a fitted effect of over 40% in size
# Method in brief: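 Measures cytotoxicity alongside the ER-alpha antagonist readout: VM7Luc4E2 cells, charcoal-stripped serum, 0.1 nM 17beta-estradiol final, 22 hr compound incubation at 37C, CellTiter-Fluor fluorescence.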
# [16] = target: Estrogen receptor (Homo sapiens) (UniProt P03372); test: qHTS assay to identify small molecule antagonists of the estrogen receptor alpha (ER-alpha) signaling pathway using the BG1 cell line in the presence of 0.1 nM 17-beta-estradiol (AID 1259244); further: nearly all actives have a fitted effect of over 50% in size; further: potency means the concentration at half of the fitted maximal effect
# Method in brief: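 Estradiol at 0.1 nM (final) stimulates the endogenous ER-alpha of VM7Luc4E2 cells carrying an ERE-driven luciferase; compounds are co-incubated 22 h at 37C and luciferase output quantified by luminescence.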
# [17] = qHTS RealTime-Glo MT Cell Viability Assay in HepG2 cells - 32 hour (AID 1224877); further: nearly all actives have a fitted effect of over 55% in size
# Method in brief: as §4
# [18] = qHTS assay to identify small molecule antagonists of the androgen receptor (AR) signaling pathway using the MDA cell line in the presence of 0.5 nM R1881 - cell viability counter screen (AID 1259242); further: nearly all actives have a fitted effect of over 45% in size
# Method in brief: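 Viability of MDA-kb2 cells was multiplexed with the luciferase AR readout; after 16 hr with compounds and R1881 at 0.5 nM final, CellTiter-Fluor fluorescence was recorded.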
# [19] = target: Androgen receptor (Homo sapiens) (UniProt P10275); test: qHTS assay to identify small molecule antagonists of the androgen receptor (AR) signaling pathway using the MDA cell line in the presence of 0.5 nM R1881 (AID 1259243); further: nearly all actives have a fitted effect of over 50% in size
# Method in brief: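 Reporter cells cultured without CO2 receive test chemicals, then 0.5 nM R1881 final; after 16 hr at 37C, ONE-Glo is added and light output recorded.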
# [20] = qHTS RealTime-Glo MT Cell Viability Assay in HEK293 cells - 8 hour (AID 1224887)
# Method in brief: as §3
# Androgen receptor (Homo sapiens), sequence (P10275 whole entry, looked up): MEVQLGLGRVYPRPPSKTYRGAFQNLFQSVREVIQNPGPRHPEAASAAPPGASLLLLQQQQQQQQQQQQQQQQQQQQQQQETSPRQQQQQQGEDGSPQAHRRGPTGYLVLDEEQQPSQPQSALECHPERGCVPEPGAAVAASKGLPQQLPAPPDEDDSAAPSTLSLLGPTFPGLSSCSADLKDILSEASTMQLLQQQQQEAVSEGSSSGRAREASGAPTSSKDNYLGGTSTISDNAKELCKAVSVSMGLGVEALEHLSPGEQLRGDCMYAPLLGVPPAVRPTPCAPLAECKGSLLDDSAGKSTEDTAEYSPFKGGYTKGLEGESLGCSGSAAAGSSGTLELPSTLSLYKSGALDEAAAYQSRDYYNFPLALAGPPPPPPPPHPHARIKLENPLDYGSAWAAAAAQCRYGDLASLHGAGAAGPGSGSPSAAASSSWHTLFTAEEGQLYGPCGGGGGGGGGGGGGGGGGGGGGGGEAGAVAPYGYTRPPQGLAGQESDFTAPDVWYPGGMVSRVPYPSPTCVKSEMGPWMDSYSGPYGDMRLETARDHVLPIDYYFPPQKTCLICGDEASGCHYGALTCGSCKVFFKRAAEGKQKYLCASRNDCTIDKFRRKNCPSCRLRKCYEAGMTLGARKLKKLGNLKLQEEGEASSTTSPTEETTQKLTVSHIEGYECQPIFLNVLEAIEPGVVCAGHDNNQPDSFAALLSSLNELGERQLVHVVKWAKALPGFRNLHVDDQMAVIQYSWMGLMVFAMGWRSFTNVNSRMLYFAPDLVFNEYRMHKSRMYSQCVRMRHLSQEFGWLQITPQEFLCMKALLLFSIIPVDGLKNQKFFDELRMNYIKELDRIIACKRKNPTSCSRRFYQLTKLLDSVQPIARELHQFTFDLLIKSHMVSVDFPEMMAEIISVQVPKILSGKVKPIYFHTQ
# Estrogen receptor (Homo sapiens), sequence (P03372 whole entry, looked up): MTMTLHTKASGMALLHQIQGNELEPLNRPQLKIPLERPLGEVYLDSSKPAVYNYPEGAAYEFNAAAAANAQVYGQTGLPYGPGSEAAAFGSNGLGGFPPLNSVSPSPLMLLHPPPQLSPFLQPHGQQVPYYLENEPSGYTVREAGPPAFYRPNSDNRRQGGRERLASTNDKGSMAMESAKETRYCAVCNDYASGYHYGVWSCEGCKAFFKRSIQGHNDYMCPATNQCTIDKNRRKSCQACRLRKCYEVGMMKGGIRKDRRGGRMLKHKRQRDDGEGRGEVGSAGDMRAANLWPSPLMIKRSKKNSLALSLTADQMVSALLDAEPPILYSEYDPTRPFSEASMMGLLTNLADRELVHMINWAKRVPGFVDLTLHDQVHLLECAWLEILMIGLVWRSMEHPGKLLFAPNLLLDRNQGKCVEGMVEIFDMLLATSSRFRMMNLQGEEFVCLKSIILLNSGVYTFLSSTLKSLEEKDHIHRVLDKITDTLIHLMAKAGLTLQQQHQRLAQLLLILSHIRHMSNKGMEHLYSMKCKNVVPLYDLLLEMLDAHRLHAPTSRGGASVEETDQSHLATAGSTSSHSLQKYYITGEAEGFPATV
SMILES,Potency [1],Potency [2],Potency [3],Potency [4],outcome [5],Potency [6],Potency [7],Potency [8],Potency [9],outcome [10],Potency [11],Potency [12],outcome [13],Potency [14],Potency [15],Potency [16],outcome [17],outcome [18],Potency [19],outcome [20]
CON(C)C(=O)Nc1ccc(Cl)c(Cl)c1,inactive,inactive,inactive,inactive,inactive,inactive,inactive,inactive,inactive,inactive,inactive and 43.6 µM (active),inactive,inactive,inactive,inactive,inactive,,,,
C=CCO,,inactive and 24.5 µM (active),inactive and 24.5 µM (active),inactive and 24.5 µM (active),inactive,inactive and 38.9 µM (active),inactive and 38.9 µM (active),inactive and 24.5 µM (active),inactive and 27.5 µM (active),inactive,inactive,,inactive,inactive and 27.5 µM (active),inactive,,inactive,,,
O=[N+]([O-])c1ccc([As](=O)(O)O)cc1,inactive,inactive,inactive,inactive,inactive,inactive,inactive,inactive,inactive,inactive,inactive,inactive,inactive,inactive,inactive,inactive,,inactive,,
CCCN(CCC)c1c([N+](=O)[O-])cc(C(F)(F)F)cc1[N+](=O)[O-],,inactive,inactive,inactive,inactive,1.55 µM (active) and inactive,inactive,inactive,1.23 µM (active) and inactive,inactive,inactive,inactive,inactive,inactive,inactive,inactive,inactive,inactive,inactive,
CCCCN(CCCC)SN(C)C(=O)Oc1cccc2c1OC(C)(C)C2,inactive,inactive,inactive,inactive,inactive,inactive,inactive,inactive,inactive,inactive,,inactive,inactive,inactive,inactive,inactive,,inactive,,
CC(C)C1(C)N=C(c2nc3ccccc3cc2C(=O)O)NC1=O (centres undefined),inactive,inactive,inactive,inactive,inactive,inactive,inactive,inactive,inactive,inactive,inactive,inactive,inactive,inactive,inactive,inactive,,,,inactive
OCCN(CCO)CCO,inactive,inactive,inactive,inactive,inactive,inactive,inactive,inactive,inactive,inactive,inactive,inactive,inactive,inactive,inactive,,,inactive,,inactive
CC(C)OC(=O)Nc1cccc(Cl)c1,inactive,inactive,inactive,inactive,inactive,inactive,inactive,inactive,inactive,inactive,inactive,inactive,inactive,inactive,inactive,inactive,,,,
C#CCN(C)[C@H](C)Cc1ccccc1,inactive,inactive,inactive,inactive,inactive,inactive,inactive,inactive,inactive,inactive,inactive,inactive,inactive,inactive,inactive,inactive,,inactive,,
Cn1cc(-c2ccccc2)c(=O)c(-c2cccc(C(F)(F)F)c2)c1,inactive,inactive,inactive,inactive,inactive,inactive,inactive,inactive,inactive,inactive,inactive,inactive,,inactive,inactive,inactive,,inactive,,
ClCCBr,inactive,inactive,inactive,inactive,inactive,inactive,inactive,inactive,inactive,inactive,inactive,inactive,inactive,inactive,inactive,inactive,,,,inactive
O=c1n(Cl)c(=O)n(Cl)c(=O)n1Cl,inactive,inactive,inactive,inactive,inactive,inactive,inactive,inactive,inactive,inactive,inactive,inactive,inactive,inactive,inactive,inactive,,inactive,,inactive
c1ccc(OP(Oc2ccccc2)Oc2ccccc2)cc1,inactive,inactive,inactive,inactive,inactive,inactive,inactive,inactive,inactive,inactive,inactive,inactive,inactive,inactive,inactive,inactive,,inactive,,
CCCCCCCCCCCC#N,,inactive and 45.2 µM (active),inactive and 45.2 µM (active),inactive and 50.7 µM (active),inactive,inactive and 40.3 µM (active),inactive and 45.2 µM (active),inactive and 45.2 µM (active),inactive and 45.2 µM (active),inactive,inactive,,inactive,inactive and 40.3 µM (active),inactive,,,inactive,,inactive
Cc1ccc(N)cc1N,inactive,inactive,inactive,inactive,inactive,inactive,inactive,inactive,inactive,inactive,inactive,inactive,inactive,inactive,inactive,inactive,,inactive,,inactive
CCNc1nc(NC(C)C)nc(SC)n1,inactive,inactive,inactive,inactive,inactive,inactive,inactive,inactive,inactive,inactive,inactive,inactive,inactive,inactive,inactive,,,inactive,inactive,inactive
CCOP(OCC)OCC,inactive,inactive,inactive,inactive,inactive,inactive,inactive,inactive,inactive,inactive,inactive,inactive,inactive,inactive,inactive,inactive,,,,inactive
O=c1ccc(=O)[nH][nH]1,inactive,inactive,inactive,inactive and 130 nM (active),inactive,inactive,inactive,inactive and 130 nM (active),inactive,inactive,inactive,inactive,inactive,inactive,inactive,,,inactive,inactive,
O=c1[nH]c(=O)[nH]c(=O)[nH]1,inactive,inactive,inactive,inactive,inactive,inactive,inactive,inactive,inactive,inactive,inactive,inactive,inactive,inactive,inactive,,,,inactive,inactive
C1CN2CCN1CC2,,inactive and 21.9 µM (active),inactive and 21.9 µM (active),inactive and 21.9 µM (active),inactive,inactive and 21.9 µM (active),inactive and 21.9 µM (active),inactive and 21.9 µM (active),inactive and 21.9 µM (active),inactive,inactive,,inactive,inactive and 24.5 µM (active),inactive,inactive,,,,inactive
O=NN1CCCC1,inactive,,,57.5 µM (active) and inactive,inactive,inactive,inactive,,inactive and 21.9 µM (active),inactive,inactive,inactive,inactive,inactive and 38.9 µM (active),inactive,20.2 µM (active) and inactive,,inactive,,inactive
CC(C)(C)OOC(=O)c1ccccc1,inactive,inactive,inactive,inactive,inactive,inactive,inactive,inactive,inactive,inactive,inactive,inactive,inactive,inactive,inactive,,,inactive,,
